In the OligoGym collection one finds sensor-assay potency score (higher = more potent) data, which are given here for 40 sequences.
Also: reference of the scale not given here.

The target in the first assay is LHFPL4. Description: pooled miR-30 sensor sort-seq; sequence = guide strand. The following applies: shRNA.
On to AAGAGCTGCATCCAGGCGCAGA, for which the sensor-assay potency score (higher = more potent) is -1.19. Take AAAATCTTTGTTCTCCGGCTTG: the sensor-assay potency score (higher = more potent) is -0.289. Sequence ATCTTGTAGACCGTAGCCGTGT displayed a sensor-assay potency score (higher = more potent) of -0.823. For the sequence AGATCTTGTAGACCGTAGCCGT, the sensor-assay potency score (higher = more potent) was -1.61.

The next assay has as its target LHFPL5. The assay is described as above. The following applies: shRNA.
Regarding TTGCAGATGAAGAACAGGCTGA, the sensor-assay potency score (higher = more potent) came to 0.379. On the same count and under the same terms, in the case of TAGTGTTATAATAAAAGGCTTC it was -0.225; in that of TTCTGGTTGAGTCAGTGTGGGC, -1.68; in that of TACAGTAGGAGGTCTTGTCTCA, -0.0507.

In the case of TTGTCTCAGGAGACTGTCCAGT, the sensor-assay potency score (higher = more potent) is -0.336.

AACATAAGTAACACATTTCTGA yielded a sensor-assay potency score (higher = more potent) of -0.109.

As to TATAACAAATTACTTGAACATA, the sensor-assay potency score (higher = more potent) is -1.51. The sequence TTGAACATAAGTAACACATTTC registered a sensor-assay potency score (higher = more potent) of -0.364. Still for that read-out and setting: in the case of TTGACGCTGTCGCCGATCCAGT it was -1.35; in that of TAGTTGGTATGGTAGATCTTGG, -1.03.

The sequence TAACACATTTCTGAAGCTGGTA showed a sensor-assay potency score (higher = more potent) of 0.181. As to TAGACTGTGGCCGTGTTGCAGA, the sensor-assay potency score (higher = more potent) is -0.721.

A further assay concerns the target LHX3. The description is as above. The following applies: shRNA.
With TTTGACTTACACACAGGCCAGC, the sensor-assay potency score (higher = more potent) was -0.684. TTGGCAACAGACATCTGTGGGT: the sensor-assay potency score (higher = more potent) came out at 0.209.

The sequence TTGTCCGACTTGGAGCCGCCGC showed a sensor-assay potency score (higher = more potent) of -1.19.

With TTGAGACACTTGCTGTGCCAGT, the sensor-assay potency score (higher = more potent) was -0.489. For the sequence TGCACTTGAGACACTTGCTGTG, the sensor-assay potency score (higher = more potent) is -0.126. Sequence TTGAAGTCTTGGAAAGAGCTGA gave a sensor-assay potency score (higher = more potent) of 0.479.

For the sequence TTTCATGTCTAGAAATAGCAGC, the sensor-assay potency score (higher = more potent) was found to be 0.283. The same measure, in the same setting: with ATGAGGTAGAACTCGTCGCCCG the figure was -1.34. In turn, TTGCAGTAAACGCTCTCCCCTC showed a sensor-assay potency score (higher = more potent) of -0.865. Consider TTGAAAAAGTCGTCCTTGCAGT, for which the sensor-assay potency score (higher = more potent) was -0.456.

For the sequence TTTGGCAACAGACATCTGTGGG, the sensor-assay potency score (higher = more potent) was -0.246. As to TAGGTCAGAACTGGGTCCGTTC, the sensor-assay potency score (higher = more potent) is -0.902.

In another assay the target is LHX9. The assay is described as above. The settings on record: shRNA.
With TGCGTTTTGGAACCAAACCTGC, the sensor-assay potency score (higher = more potent) is -1.08. On the same count and under the same terms, in the case of TTTCTGGGCAAGCTGCTTGAGG it was -0.927; in that of TTTCATGGTCCGGAGCTGGTGA, -0.253; in that of TTACATTCACAGCACTTCAGGC, -0.155. Turning to TACAGTGATAGTGGGATTGGTC, the sensor-assay potency score (higher = more potent) was -0.245. Turning to TAAAGTGGTCGCAGTGCCGGGT, the sensor-assay potency score (higher = more potent) was -0.418. On to TTCTGAATTTGGCTCGTGCGTT, for which the sensor-assay potency score (higher = more potent) is -1.08. Sequence TTCCTTCTGAATTTGGCTCGTG had a sensor-assay potency score (higher = more potent) of 0.209. Regarding TGTCACTACAGTGATAGTGGGA, the sensor-assay potency score (higher = more potent) turned out to be 0.281. Take TTGAGGTCCTTGGCATCCGGGT: the sensor-assay potency score (higher = more potent) is -1.42.

For the sequence TAGTTTGTGAGGGGCTTCCGGA, the sensor-assay potency score (higher = more potent) is -1.17. Take TTAAAGTGGTCGCAGTGCCGGG: the sensor-assay potency score (higher = more potent) is -1.18.
